Rows were chosen to be rich in hits. Some 2.4% of all compounds tested hit in one or more screens of this group.
PKM2 activator = PKM2 (human) enzyme activation; P14618; purified PKM2, Kinase-Glo ATP luminescence, activation; response scale: 0% is enzyme alone, no compound; Potency, µM (top dose mostly 57.5 µM), for the others: at the highest dose activation, usual class: activators; 260,000 compounds, 0.34% hits; AID 1631; also: % is scaled to controls: 0 for no effect and ±100 for the full control effect; nearly all actives have a fitted effect of over 55% in size
Target sequence (P14618 whole entry, looked up): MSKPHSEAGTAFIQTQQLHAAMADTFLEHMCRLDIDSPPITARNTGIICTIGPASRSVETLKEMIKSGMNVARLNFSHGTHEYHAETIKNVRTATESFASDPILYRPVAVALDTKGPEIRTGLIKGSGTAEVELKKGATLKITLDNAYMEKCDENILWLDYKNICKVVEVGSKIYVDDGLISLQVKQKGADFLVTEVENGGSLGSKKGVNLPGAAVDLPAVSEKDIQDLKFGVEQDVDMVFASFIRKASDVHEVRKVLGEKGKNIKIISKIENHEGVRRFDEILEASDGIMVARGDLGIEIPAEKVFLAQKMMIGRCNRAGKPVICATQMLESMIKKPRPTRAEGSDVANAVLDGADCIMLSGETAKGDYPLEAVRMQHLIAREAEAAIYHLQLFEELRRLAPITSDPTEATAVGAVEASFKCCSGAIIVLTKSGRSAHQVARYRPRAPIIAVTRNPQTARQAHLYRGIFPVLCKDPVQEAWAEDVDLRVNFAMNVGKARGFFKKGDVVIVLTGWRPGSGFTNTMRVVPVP
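ATP formation by purified human PK-M2, quantified via coupled luciferase luminescence after 1 h at room temperature with 0.1 mM ADP and 0.5 mM PEP final.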
Rango-impB inh = Rango-importin beta binding inhibition. Q14974. Rango CFP/YFP FRET sensor + importin beta, 45 min. Potency, µM (titrated, usually from 92.2 µM), without a hit: top-dose inhibition of complex formation. 340,000 compounds, 0.031% hits. AID 540263; calls by dose curve;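 also: 0% = DMSO wells and 100% = buffer wells lacking importin beta; nearly all actives have a fitted effect of over 15% in size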
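FRET biosensor (snurportin 1 IBB flanked by EYFP and cerulean), 50 nM, with compound 5 min, then 0.125 microM importin beta in PBS, 1 mM DTT, 0.02% Tween-20, 0.1% BSA. CFP/YFP ratio read after 45 min at room temperature; pre-read flags interference.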
ELG1 repair inh = ELG1-dependent DNA repair inhibition; Potency, µM (doses to about 46.1 µM), without a hit: top-dose activity change, negative = inhibition, hits mostly inhibitors; 330,000 compounds, 2.3% hits; HEK293T ELG1-luciferase reporter, luminescence, 16 h; DNA damage induced by 5-fluorouridine; also: % is scaled to controls: 0 for no effect and ±100 for the full control effect; nearly all actives have a fitted effect of over 55% in size
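Luminescence from the luciferase reporter, measured 30 min after ONE-Glo reagent at room temperature, was the read-out. Beforehand, 2,000 cells per well were exposed for 16 hr at 37 °C to 5-fluorouridine together with compound or vehicle.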
PGK inhibitor = inhibitors of T. brucei phosphoglycerate kinase. PGK/GAPDH coupled, Kinase-Glo luminescence, 60 min. Potency, µM (doses to about 57.5 µM), without a hit: at the top dose activity change, negative = inhibition, most hits filed as inhibitors. 380,000 compounds, 0.043% hits; also: % is scaled to controls: 0 for no effect and ±100 for the full control effect; nearly all actives have a fitted effect of over 60% in size
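Luminescent ATP detection (Kinase-Glo Plus) follows a 60-minute room-temperature incubation, with wells lacking PGK as controls. Buffer: 100 mM TEA (pH 7.6), 5 mM MgCl2, 0.01% Tween-20. Coupling enzyme GAPDH (100 nM final) supplies unstable 1,3-BPG in-well.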
Tb PFK block = T. brucei PFK enzyme inhibition. AID 485367. 330,000 compounds, 0.17% hits. Potency, µM (doses to about 57.5 µM), for the others: at the highest dose activity, negative = inhibition, usual class: inhibitors. T. brucei PFK, ADP-Glo luminescence. O15648;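 also: 0% = uninhibited 1x PFK enzyme wells and -100% = no-enzyme wells; nearly all actives have a fitted effect of over 60% in size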
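Activity is normalized to no-enzyme wells (full inhibition) and 1.25 nM enzyme wells (no inhibition). Reaction: 0.5 mM F6P, 0.1 mM ATP, 45 min RT, ADP-Glo luminescence; concentration-response curves fitted and classed by quality.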
Rango release inh = inhibition of RanGTP-driven Rango-importin beta dissociation; O95149+P62826; Biochemical FRET Rango-importin beta, RanGTP-induced dissociation; Potency, µM (titrated, usually from 46.1 µM), for the others: top-dose activity change, negative = inhibition; 340,000 compounds, 0.071% hits; calls by dose curve; also: % of control where 0% means no effect; nearly all actives have a fitted effect of over 45% in size
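Recombinant Rango FRET biosensor (EYFP–snurportin 1 IBB–cerulean CFP10) at 0.1 uM premixed with 0.25 uM importin beta in PBS, 1 mM DTT, 0.02% Tween-20, 0.1% BSA. Compound added 5 min; RanGTP-RCC1 (0.6 uM Ran, 2 mM GTP, 0.2 uM RCC1) then triggers release, read at 45 min.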
Numbers without * were called inactive; ? = inconclusive; . = no result given. Unless noted, calls follow the shape of the dose curve; as a rule, active = well fitted curve in the direction sought with a large enough effect; inconclusive = small, poorly fitted or top-dose-only effect, or another doubt; inactive = no such curve, though single readings can be large; an effect the other way counts as inactive or inconclusive. Potency is read from the fitted curve at half-maximal effect.

SMILES	PKM2 activator	Rango-impB inh	ELG1 repair inh	PGK inhibitor	Tb PFK block	Rango release inh
CN1CCN(C(=O)COc2ccc(S(=O)(=O)Nc3ccc(Cl)cc3)cc2)CC1	.	.	.	-5.3%	.	.
O=P(Oc1ccccc1)(Oc1ccccc1)C(Nc1ccccc1)c1ccccc1 (stereo not drawn)	7.7%	2.8%	20.6µM*	2.4%	8.3%	0.6%
Cc1onc(-c2ccccc2Cl)c1C(=O)OCC(=O)c1ccc2c(c1)OCCO2	3.1%	0.0%	13µM*	-0.3%	2.5%	-7.2%
N#CC(C#N)=NNc1ccc(OC(F)(F)F)cc1	12.1%	.	.	.	.	.
CCc1nnc(NC(=O)CSc2ccc(-c3ccco3)nn2)s1	15.8µM*	-4.2%	0.0%	1.9%	?	-9.6%
O=C(N/N=C/c1c(O)n(Cc2ccc(F)cc2)c(=S)[nH]c1=O)c1ccncc1	-4.4%	?	27.0%	-5.5%	-5.2%	?
CN(C)c1ccc(-[n+]2c(-c3ccccc3)cc(-c3ccccc3)cc2-c2ccccc2)cc1	3.5%	0.9%	4.61µM*	0.3%	0.9%	14.2%
COC(=O)C1(C)C=C2C(=C(C)C(=O)C2C)CN1 (stereo not drawn)	1.8%	.	.	.	.	.
c1ccc(-c2cc(-c3ccccc3)[n+](-c3ccccc3)c(-c3ccccc3)c2)cc1	-8.4%	0.6%	2.31µM*	3.3%	-0.2%	19.4%
N=C1/C(=C\c2ccc(OC(=O)c3ccccc3Cl)cc2)C(=O)N=C2SC(N3CCOCC3)=NN12	.	?	12.2%	-11.5%	7.8%	-23.1%
O=C(CSc1ccc(-c2ccco2)nn1)Nc1ccccc1	14.1µM*	0.9%	?	0.1%	0.0%	-15.6%
Cc1nn(Cc2ccccc2)c(Cl)c1C(=O)OC(C)C(=O)Nc1ccc(F)cc1Cl (stereo not drawn)	-3.1%	-0.3%	-34.8%	-10.2%	3.4%	8.6%
O=C(NNc1c(F)c(F)cc(F)c1F)c1cc2ccccc2oc1=O	-1.5%	-4.1%	?	-6.2%	-4.3%	8.4%
O=[N+]([O-])c1ccc(C(c2ccc([N+](=O)[O-])cc2)c2ccc([N+](=O)[O-])cc2)cc1	.	-2.2%	.	-10.7%	.	-3.5%
NC(=O)Nc1ccc(C(=O)OCC(=O)Nc2ccc(Cl)cc2C(=O)c2ccccc2)cc1	2.2%	-2.1%	20.6µM*	-8.8%	9.5%	-0.2%
COc1ccccc1N1CCN(CCc2c[nH]c3cc4c(cc23)OCO4)CC1	.	-1.0%	.	-0.3%	.	-2.2%
Cc1ccc(-c2nn(C)c(=O)c3ccccc23)cc1CNC(=O)/C=C/c1ccccc1	-17.2%	1.1%	16.4µM*	4.1%	-0.1%	10.9%
Cn1c(=O)c2c(nc(N/N=C/c3c(O)n(-c4ccccc4)c(=S)[nH]c3=O)n2C)n(C)c1=O	-7.5%	?	0.3%	2.9%	-6.0%	-16.2%
CCN1CCN(C(=O)COc2ccc(S(=O)(=O)Nc3ccc(Cl)cc3)cc2)CC1	5.5%	0.7%	-10.6%	10.9%	0.3%	-1.7%
COc1ccc(CNC(=O)Cn2c(=O)oc3cc(S(=O)(=O)N4CCCC4)ccc32)cc1	.	0.5%	-5.0%	-3.7%	2.1%	-0.2%
Cc1cc(/C=C2\C(=O)NC(=O)N(c3ccccc3F)C2=O)c(C)n1-c1cc(C(=O)O)cc(C(=O)O)c1	.	?	0.0%	11.2µM*	-24.3%	-21.6%
CCCCCCn1c(=O)c(C(=O)Nc2nc(CC(=O)OCC)cs2)c(O)c2ccccc21	-13.1%	-2.3%	1.64µM*	-5.3%	-8.9%	1.1%
CCC(=NCc1cccnc1)c1c(O)n(-c2ccccc2)c(=O)[nH]c1=O	-15.2%	0.6%	10.1%	-1.0%	-5.4%	3.4%
CCc1ccc(CNCCc2ccc(F)cc2)cc1	-23.5%	5.9%	-5.3%	1.3%	-2.5%	0.6%

Source: PubChem (National Center for Advancing Translational Sciences (NCATS))
